Several values for one entry are separate records, joined by “and”; a condition that tells them apart may be missing. Equal values may be shown once. For some assays here: Results with a measured potency or affinity are listed apart. Activity calls are given as the source filed them.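 The calls were made as follows, unless noted: active = normalized viability below 100% at a tested concentration; inactive = the rest.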
How the values were obtained:
[1] = blockers of polyQ-driven CASP3 activation – cell-based (AID 1583); conditions: polyglutamine-induced caspase-3 activation, cell assay; stronger effect = higher value;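 tested at 10 µM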
[2] = yeast 75Q aggregation reduction – 75Q-TubU reporter (AID 1593); conditions: Yeast 75Q polyglutamine aggregation reporter
[3] = restoration of touch response, mutant HTT neurons – whole organism, C. elegans mechanosensory neurons, N-terminal huntingtin (AID 1599); conditions: C. elegans polyQ-huntingtin mechanosensory neurons, stronger effect = higher value
[4] = blockers of cytochrome c efflux from mitochondria – biochemical, purified mitochondria (AID 1603); conditions: stronger effect = lower value;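 also: mouse liver mitochondria challenged with calcium chloride; signal normalized to the plate average as 100%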
[5] = polyglutamine aggregate formation blockers (AID 1604); conditions: polyglutamine-induced protein aggregation inhibition assay; stronger effect = higher value; tested at 2.5 µM
[6] = glutamate transport activators, MN-1 cells, MN-1 cell line (AID 1612); conditions: MN-1 motor neuron cells, stronger effect = higher value;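 also: tested at 1 µM final; 0% = mean of DMSO vehicle wells on each plate; positive means more glutamate uptake than control and negative means less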
[7] = 75Q-TubH aggregate inhibition, S. cerevisiae, yeast (AID 1616); conditions: S. cerevisiae 75Q-TubH polyglutamine aggregation suppression; stronger effect = higher value
[8] = compounds altering circadian rhythm period length – cell-based, LOPAC library, luminescence reporter (AID 2774; call rule not given here;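 also: values are relative to mean of DMSO wells on each plate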); conditions: circadian reporter cells, at 7 µM, actives lie on both sides
[9] = tested on: Hepatitis C virus NS3 helicase; test: blockers of NS3h binding to ssDNA – biochemical, fluorescence polarization, LOPAC1280 library, primary screen (AID 687035; in the data active = inhibition above about 37%); conditions: Purified HCV NS3 helicase, Cy5-dT15 ssDNA binding fluorescence polarization; stronger effect = higher value; concentration not given here
[10] = compounds altering Cy5-DNA-NS3h complex signal – biochemical, LOPAC1280, artefact control for HCV NS3 helicase inhibitor project (AID 687037; call rule not given here); conditions: Cy5-DNA-NS3h complex fluorescence interference counterscreen
[11] = target: 6-phosphogluconate dehydrogenase, decarboxylating (Homo sapiens) (UniProt P52209); test: inhibition of human phosphogluconate dehydrogenase – biochemical, recombinant enzyme, NADPH absorbance, primary screen (AID 1159550;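 active = at least 20% inhibition of 6-phosphogluconate dehydrogenase activity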); conditions: recombinant 6PGD, NADPH absorbance 341 nm; at 10 µM; stronger effect = higher value
6-phosphogluconate dehydrogenase, decarboxylating (Homo sapiens), sequence (P52209 whole entry, looked up): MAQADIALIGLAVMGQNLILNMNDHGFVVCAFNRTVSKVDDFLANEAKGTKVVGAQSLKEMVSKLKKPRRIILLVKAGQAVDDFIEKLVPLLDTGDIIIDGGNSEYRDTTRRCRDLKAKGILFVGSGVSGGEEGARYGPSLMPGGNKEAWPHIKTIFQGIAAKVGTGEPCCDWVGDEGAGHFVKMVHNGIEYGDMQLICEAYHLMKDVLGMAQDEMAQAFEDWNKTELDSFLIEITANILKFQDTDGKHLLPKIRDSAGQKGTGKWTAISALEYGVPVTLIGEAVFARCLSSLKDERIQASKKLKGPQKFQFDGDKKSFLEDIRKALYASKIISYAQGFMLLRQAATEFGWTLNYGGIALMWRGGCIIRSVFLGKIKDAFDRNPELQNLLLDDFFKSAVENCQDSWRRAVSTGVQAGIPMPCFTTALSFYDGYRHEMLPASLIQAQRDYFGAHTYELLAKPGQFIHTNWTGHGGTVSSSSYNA

[12] = EMT-state selective cytotoxicity in co-culture – imaging, PC-3E GFP, TEM4-18 mCherry, primary screen (AID 1345086;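 active = compounds killing one labelled cell type while sparing the other, by normalised counts and ratio limits, not self-fluorescent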;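 also: cells exposed to compound for 72 h before imaging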;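 as to red/green cell ratio (normalised): normalised mesenchymal count divided by normalised epithelial count so high means epithelial killing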); conditions: PC-3E GFP / TEM4-18 mCherry co-culture, imaging cell counts, at 1 µM
[13] = blockers of cellular phospholipid synthesis – cell-based, LOPAC library, screen 4, primary screen (AID 1347384; call rule not given here); conditions: animal cells, phospholipid biosynthesis inhibition screen; at 10 µM
[14] = MELAS cybrid and Rieske KO viability enhancers – cell-based, MELAS cybrids, Rieske KO mouse fibroblasts, CellTiter-Glo, primary screen (AID 1508586;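 active = mean z-score across replicates of 1.96 or higher in either the MELAS or the Rieske mutant cell line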;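 also: z relative to plate mean and SD of compound and empty wells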); conditions: low glucose
[15] = drug combination growth inhibition, ovarian cancer – cell-based, oncology-focused library, rucaparib conditional, profiling panel (AID 1508598); conditions: patient-derived ovarian cancer cells, CellTiter-Glo viability, 144 h, stronger effect = lower value
[16] = target: Mitogen-activated protein kinase 7 (Homo sapiens) (UniProt Q13164); test: Gal4-ERK5 driven luciferase induction – cell-based, HTS, primary screen (AID 1508626;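 active = luciferase signal above three times the same-plate solvent-only control wells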;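 also: luciferase driven by Gal4-ERK5 fusion binding five Gal4 sites before minimal TATA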); conditions: HeLa Gal4-ERK5 transactivation, 18 h, at 5 µM, stronger effect = higher value
Mitogen-activated protein kinase 7 (Homo sapiens), sequence (Q13164 whole entry, looked up, the tested form may be a part): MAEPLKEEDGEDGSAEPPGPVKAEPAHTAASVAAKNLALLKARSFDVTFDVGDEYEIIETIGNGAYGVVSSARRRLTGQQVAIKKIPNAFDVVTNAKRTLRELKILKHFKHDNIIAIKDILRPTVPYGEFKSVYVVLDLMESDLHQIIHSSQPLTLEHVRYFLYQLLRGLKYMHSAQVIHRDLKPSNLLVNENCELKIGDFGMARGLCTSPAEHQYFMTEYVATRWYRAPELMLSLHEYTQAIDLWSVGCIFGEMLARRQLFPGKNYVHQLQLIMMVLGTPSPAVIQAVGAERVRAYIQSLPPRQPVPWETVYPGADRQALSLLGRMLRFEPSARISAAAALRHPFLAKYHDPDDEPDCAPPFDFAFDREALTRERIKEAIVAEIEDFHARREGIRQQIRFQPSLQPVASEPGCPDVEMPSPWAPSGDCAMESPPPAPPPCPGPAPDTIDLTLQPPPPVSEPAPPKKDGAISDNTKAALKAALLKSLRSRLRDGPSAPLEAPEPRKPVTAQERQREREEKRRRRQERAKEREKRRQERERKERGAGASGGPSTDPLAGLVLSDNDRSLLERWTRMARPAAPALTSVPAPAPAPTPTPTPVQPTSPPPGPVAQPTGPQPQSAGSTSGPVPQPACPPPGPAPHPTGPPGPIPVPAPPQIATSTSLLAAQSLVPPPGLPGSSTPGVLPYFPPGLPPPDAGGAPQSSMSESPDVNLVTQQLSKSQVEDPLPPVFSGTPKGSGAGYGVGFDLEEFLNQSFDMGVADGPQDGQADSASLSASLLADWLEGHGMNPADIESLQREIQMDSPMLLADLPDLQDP

CC/C(=C(\c1ccccc1)c1ccc(OCCN(C)C)cc1)c1ccccc1
-1.76: score [2]
2.54: rescue above control [3]
active: viability ([15]; at 0.000305 µM, OCI-C5x cells, with rucaparib 10 µM, 100% = cells with rucaparib alone) 93.5% | viability ([15]; at 0.000305 µM, OCI-C5x cells, without rucaparib) 95.2% | viability ([15]; at 0.000305 µM, OCI-P5x cells, with rucaparib 20 µM, 100% = cells with rucaparib alone) 89.3% | viability ([15]; at 0.000305 µM, OCI-P5x cells, without rucaparib) 83.7% | viability ([15]; at 0.00122 µM, OCI-C5x cells, without rucaparib) 97.1% | viability ([15]; at 0.00122 µM, OCI-P5x cells, with rucaparib 20 µM, 100% = cells with rucaparib alone) 92.3% | viability ([15]; at 0.00122 µM, OCI-P5x cells, without rucaparib) 91.4% | viability ([15]; at 0.00488 µM, OCI-C5x cells, without rucaparib) 93.8% | viability ([15]; at 0.00488 µM, OCI-P5x cells, without rucaparib) 97.9% | viability ([15]; at 0.0195 µM, OCI-C5x cells, without rucaparib) 97.1% | viability ([15]; at 0.0195 µM, OCI-P5x cells, with rucaparib 20 µM, 100% = cells with rucaparib alone) 89.8% | viability ([15]; at 0.0195 µM, OCI-P5x cells, without rucaparib) 99.8% | viability ([15]; at 0.0781 µM, OCI-C5x cells, with rucaparib 10 µM, 100% = cells with rucaparib alone) 99.2% | viability ([15]; at 0.0781 µM, OCI-C5x cells, without rucaparib) 92.3% | viability ([15]; at 0.0781 µM, OCI-P5x cells, with rucaparib 20 µM, 100% = cells with rucaparib alone) 97% | viability ([15]; at 0.0781 µM, OCI-P5x cells, without rucaparib) 99.7% | viability ([15]; at 0.313 µM, OCI-C5x cells, without rucaparib) 95.3% | viability ([15]; at 0.313 µM, OCI-P5x cells, with rucaparib 20 µM, 100% = cells with rucaparib alone) 97.5% | viability ([15]; at 1.25 µM, OCI-C5x cells, with rucaparib 10 µM, 100% = cells with rucaparib alone) 98.2% | viability ([15]; at 5 µM, OCI-C5x cells, with rucaparib 10 µM, 100% = cells with rucaparib alone) 95.5% | viability ([15]; at 5 µM, OCI-C5x cells, without rucaparib) 100% | viability ([15]; at 5 µM, OCI-P5x cells, with rucaparib 20 µM, 100% = cells with rucaparib alone) 97.5%
58.9%: inhibition of aggregation [5]
2.67: cytochrome c release ratio [4]
22.9%: inhibition [1]
inactive: period change [8] 0.115 h | inhibition [9] -5% and -2% | fluorescence ratio (interference) [10] 1 and 0.9 | inhibition [11] 1.2% | red/green cell ratio (normalised) ([12]; actives lie on both sides, counts scaled to control wells, 1 = unselective) 1.09 | outcome [13] | z-score ([14]; MELAS cybrid survival, CellTiter-Glo 48 h, stronger effect = higher value) -0.656 and -1.22 | viability ([15]; at 0.00122 µM, OCI-C5x cells, with rucaparib 10 µM, 100% = cells with rucaparib alone) 109% | viability ([15]; at 0.00488 µM, OCI-C5x cells, with rucaparib 10 µM, 100% = cells with rucaparib alone) 103% | viability ([15]; at 0.00488 µM, OCI-P5x cells, with rucaparib 20 µM, 100% = cells with rucaparib alone) 101% | viability ([15]; at 0.0195 µM, OCI-C5x cells, with rucaparib 10 µM, 100% = cells with rucaparib alone) 107% | viability ([15]; at 0.313 µM, OCI-C5x cells, with rucaparib 10 µM, 100% = cells with rucaparib alone) 110% | viability ([15]; at 0.313 µM, OCI-P5x cells, without rucaparib) 102% | viability ([15]; at 1.25 µM, OCI-C5x cells, without rucaparib) 100% | viability ([15]; at 1.25 µM, OCI-P5x cells, with rucaparib 20 µM, 100% = cells with rucaparib alone) 100% | viability ([15]; at 1.25 µM, OCI-P5x cells, without rucaparib) 106% | viability ([15]; at 5 µM, OCI-P5x cells, without rucaparib) 101% | luciferase signal [16] 84 AU
0.93: normalised cell number ([12]; measured here: epithelial PC-3E GFP cell survival)
-0.635: aggregation suppression score [7]
1.01: normalised cell number ([12]; measured here: mesenchymal TEM4-18 mCherry cell survival)
0.287 and -0.548: z-score ([14]; Rieske KO mouse fibroblast survival, CellTiter-Glo 72 h)
-4.23%: glutamate uptake change [6]

— PubChem BioAssay
